The entries come from a sample that favours hits as a whole.
SF-1 inh = SF-1 (human) inhibition | Q13285 | CHO-K1 Gal4-SF-1 LBD luciferase reporter | inhibition, % at 10 µM | hit rate 0.55% among 65,000 | AID 525;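 active means inhibition above the mean inhibition of all tested compounds plus 3 SD, cut at about 48% in these data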;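 further: 0% = SF-1 transfected cells with DMSO and 100% = mock-transfected cells lacking SF-1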
Target sequence (Q13285 whole entry, looked up, the tested form may be a part): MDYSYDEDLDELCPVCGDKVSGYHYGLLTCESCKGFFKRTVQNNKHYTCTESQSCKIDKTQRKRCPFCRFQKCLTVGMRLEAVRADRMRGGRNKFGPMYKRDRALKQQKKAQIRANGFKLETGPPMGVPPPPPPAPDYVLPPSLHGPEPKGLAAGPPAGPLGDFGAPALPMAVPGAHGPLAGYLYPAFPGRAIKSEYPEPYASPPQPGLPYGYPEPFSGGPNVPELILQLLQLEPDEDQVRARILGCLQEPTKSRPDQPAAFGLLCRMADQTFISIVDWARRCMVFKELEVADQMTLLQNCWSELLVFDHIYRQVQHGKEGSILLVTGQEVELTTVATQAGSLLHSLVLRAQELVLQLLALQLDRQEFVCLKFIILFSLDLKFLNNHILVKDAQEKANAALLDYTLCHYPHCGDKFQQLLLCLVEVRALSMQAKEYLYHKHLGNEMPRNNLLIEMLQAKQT
* hit, by the source's call.

SMILES	SF-1 inh
COc1ccc(-n2c(C)cc(C(=O)Cn3c(NCCO)nc4ccccc43)c2C)cc1	-10
Cn1cccc1CNC(=O)Nc1ccc(Cl)c(Cl)c1	-66
Cn1cc(C(=O)NCCN2CCN(c3ccccc3F)CC2)c2c3ccccc3n(C)c2c1=O	-5
COc1ccccc1OCC(=O)c1[nH]c(C)c(C(C)=O)c1C	50*
Cn1c(=O)c2c(nc(SCCN3CCOCC3)n2Cc2ccc(Cl)cc2)n(C)c1=O	4
c1ccc(Cn2c(-c3ccco3)nc3nc4ccccc4nc32)cc1	-82
NC(=O)c1ccsc1NC(=O)COc1ccccc1	-68
Clc1ccc(-n2ncc3c(N4CCCC4)ncnc32)cc1	61*
CCCCOC(=O)c1[nH]c2c(c1C)C(=O)CC(c1cc(OC)c(OC)c(OC)c1)C2 (stereo not drawn)	54*
CCOC(=O)c1nnn(-c2nonc2N)c1COc1ccccc1	6
COc1ccc(C(c2sc3nc(C)nn3c2O)N2CCC3(CC2)OCCO3)cc1 (stereo not drawn)	-4
COc1cccc(N2CCN(C(=O)c3ccc4nc(N5CCCCC5)sc4c3)CC2)c1	-89
Cc1ccc(Nc2nc3nonc3[nH]c2=O)cc1	-31
O=C(NCc1ccco1)c1cc(-c2cccs2)on1	-28
Cc1occc1C(=O)n1nnc2ccccc21	5
O=C(c1ccc(NC2=NC3CS(=O)(=O)CC3S2)cc1)N1CCc2ccccc2C1 (stereo not drawn)	2
CCc1ccc(-c2nnn(CCC(=O)OC)n2)cc1	52*
CC(NC(=O)c1ccco1)C(=O)OCc1cccc(Cl)c1 (stereo not drawn)	-8
CCOC(=O)c1snc(C(=O)NC2CCCCC2)c1N	-106
CS(=O)c1nc(-c2ccc(Br)cc2)cc(-c2ccccc2)c1C#N (stereo not drawn)	61*
O=C1c2ccccc2C(=O)N1CCCSc1nc2ccccc2o1	2
Cc1c(C(=O)O)oc2ccc(S(=O)(=O)NCc3ccc4c(c3)OCO4)cc12	-4
CC(=O)C1=C(c2ccccc2)NC(=O)NC1c1ccccc1OCC#N (stereo not drawn)	6
CCOc1ccc(OCc2cccc(C(=O)O)c2)cc1	95*
COc1ccccc1N(Cc1cc2cccc(C)c2[nH]c1=O)C(=O)C(C)C	2
SMILES	SF-1 inh
COC(=O)C1=[N+]([O-])OC(C(=O)OC)C1c1c[nH]c2ccccc12 (stereo not drawn)	5
O=C(Nc1ccc(N2CCOCC2)cc1)c1cnsn1	69*
Cc1nc(-c2ccccc2)sc1C(N)=O	3
Cc1cc(C)nc(-n2nc(C)cc2Nc2ccccc2)n1	20
Cc1ccc(Cl)cc1NC(=O)CSc1nnc(C)n1-c1ccccc1	16
CCOC(=O)c1c(N)sn(-c2ccccc2C)c1=S	0
Cn1c(=O)c2c(nc(CN3CCN(C(=O)c4ccco4)CC3)n2Cc2ccc(F)cc2)n(C)c1=O	-12
COC(=O)c1[nH]c2ccccc2c1NC(=O)CN1CCN(c2cccc(Cl)c2)CC1	-20
O=C(c1n[nH]c(=O)c2ccccc12)N1CCN(c2ccccc2Cl)CC1	1
COc1cccc(NC(=O)CSc2ccc3nnc(-c4ccncc4)n3n2)c1	13
COC(=O)Nc1ccc(OCc2ccccc2)cc1	-72
COC(=O)C1=C(CN2CCN(C)CC2)NC(=O)NC1c1cc(C)ccc1C (stereo not drawn)	3
Cc1cc(C)n(-c2cc(-n3nc(C)cc3C)ncn2)n1	20
O=c1[nH]c2ccccc2nc1-c1cccs1	-54
O=C1c2ccccc2C(=O)N1Cc1nc(-c2ccccc2)no1	15
Cn1c(=O)c2cc(S(=O)(=O)NCCC(=O)NCCC3=CCCCC3)ccc2n(C)c1=O	12
O=C(c1ccncc1)N1C2C=CC(C2)C1(C(F)(F)F)C(F)(F)F (stereo not drawn)	-12
Cc1cc(C(=O)CSc2nc3ccccc3[nH]2)c(C)n1C	-61
CCOC(=O)c1oc2ccc(S(=O)(=O)Nc3ccc4c(c3)n(C)c(=O)n4C)cc2c1C	57*
CC1CC(=O)N(CC(=O)Nc2ccc3c(c2)OCCO3)c2ccccc2S1 (stereo not drawn)	0
CCC(=O)Nc1cccc(-c2nc3ccccc3c(=O)o2)c1	22
O=C(Nc1sc2c(c1C(=O)O)CCCCC2)c1ccco1	-57
O=C(CCC(=O)c1ccc[nH]1)c1ccc(Cl)cc1	-52
CN1CC(=O)N(C)c2ncn(Cc3ccccc3)c2C1=O	21
COc1cccc(OC)c1NC(=O)Cc1nn(C)c(=O)c2ccccc12	-3
SMILES	SF-1 inh
Cc1cc(N2CCN(C(=O)c3ccco3)CC2)n2nc(-c3cccc(Cl)c3)cc2n1	12
COc1ccc(N2CCN(C(c3cccs3)C(C)NC(=O)c3ccco3)CC2)cc1 (stereo not drawn)	-16
O=C(CNC(=O)c1ccccc1C(=O)O)c1ccccc1	-56
O=C(OCc1c(F)cccc1Cl)c1cnccn1	-10
COc1ccc(S(=O)(=O)NCCC(=O)NCc2ccccc2)cc1	-1
CCOC(=O)CSC(CC)C(=O)Nc1nnc(CC)s1 (stereo not drawn)	-20
COc1ccc(N2C(=O)CC(c3ccc(OC(C)C)cc3)C2=O)cc1 (stereo not drawn)	1
CN=c1scc(C)n1/N=C/c1ccc(O)cc1	25
O=C(CSc1cccc2cccnc12)NCc1ccco1	12
CCC(NC(=O)Nc1nnc(C(F)(F)F)s1)(C(F)(F)F)C(F)(F)F	94*
O=C(CCC(=O)N(CC(=O)NC1CCCCC1)c1ccc2c(c1)OCO2)Nc1ccccn1	-14
Cc1cc(N2CCN(c3nc4ccccc4s3)CC2)n2ncnc2n1	55*
COC(=O)C(C)Oc1ccc2c3c(c(=O)oc2c1)CCCCC3 (stereo not drawn)	-12
Clc1ccc(OCc2nn3c(-c4ccccc4)nnc3s2)c(Cl)c1	10
COc1cccc(-c2nc(-c3ccccc3)no2)c1	9
Cn1c(COc2ccc3ccccc3c2)nnc1SCC(=O)O	10
Cn1c(CSc2nc3ccccc3s2)nc2ccccc21	-71
O=S1(=O)C=C(Sc2nc3cc(Cl)ccc3o2)c2ccccc21	71*
O=C1c2ccccc2C(=O)N1CCCn1nnc(-c2ccc(N3CCOCC3)cc2)n1	-3
COc1ccc(OC)c(C(=O)CSc2nc3c(c(=O)n(C)c(=O)n3C)n2C(C)C)c1	9
c1ccc(-c2nc3ccccc3s2)nc1	-60
Cc1nc2ccc(NC(=O)Cc3cccs3)cc2s1	-80
CCN(C(=O)c1ccc(C(C)(C)C)cc1)c1nnc(Cn2nnc3ccccc32)s1	69*
CCOC(=O)Cn1c(=O)oc2cc(S(=O)(=O)NCc3cccs3)ccc21	9
Cc1ccc(Nc2nc(N)nc(CSc3nccn3C)n2)c(C)c1	-24
SMILES	SF-1 inh
O=C(Nc1cccc(-c2nc3cc(Cl)ccc3o2)c1)C1CCCO1 (stereo not drawn)	-81
CCn1cnc2c1c(=O)n(CC(=O)Nc1cc(C)on1)c(=O)n2Cc1ccccc1	0
COC(=O)/C(=C1/Oc2cc(C)oc(=O)c2S1)C(F)(F)F	96*
CC(C)c1nnc(NC(=O)C2CCN(c3nc4ccccc4s3)CC2)s1	-18
CCCCCn1c(SCCOCC)nc2c1c(=O)[nH]c(=O)n2C	23
CN(C)c1nc(N)nc(-c2nc3ccccc3s2)n1	-54
CCOC(=O)N1CCC(NC(=O)c2ccc(OC)c(CN3CC(=O)N4CCCC4C3=O)c2)CC1 (stereo not drawn)	-5
Clc1cccc(-c2nc(-c3ccccn3)no2)c1	71*
Cc1ccc(S(=O)(=O)Nc2cccc3ncccc23)s1	91*
Cc1ccnc(SCC(=O)Nc2sc3c(c2C#N)CCCC3)n1	76*
Cc1ccc(CNc2nc3ccccc3s2)s1	61*
CCCCN(CC)Cc1ccc(CNC(=O)Nc2ccc(OC)cc2OC)o1	-7
CCOCC(=O)Nc1ccc(S(=O)(=O)NCCc2ccccc2)cc1	1
